What was measured:
Assay in all cases: PBM binding z-score (relative to random genomic background probes); higher = stronger binding; sequences stand for … in GC…GCGATTGACAGCGTAGAATGAAGG
[1] = tested on: PPARg:RXRa DBDmut IVT, anti-RXR (DBD mutation: RXRa K156A/R161A, NR concentration 270 nM, RXRa partner concentration 90 nM)
Method in brief: (§1)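 Each nuclear receptor dimer, without ligand, was incubated for 1 h on custom Agilent 4×180K protein-binding microarrays. Binding was detected with antibodies against each partner (one per run), and scanned fluorescence was regression-normalized. The binding z-scores are referenced to random human genomic background probes.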

[2] = tested on: PPARg:RXRa IVT, anti-PPARg (NR concentration 270 nM, RXRa partner concentration 90 nM)
Method in brief: as §1

[3] = tested on: PPARg DBDmut:RXRa IVT, anti-PPARg (DBD mutation: PPARg1 K132A/R137A, NR concentration 270 nM, RXRa partner concentration 90 nM)
Method in brief: as §1

[4] = tested on: PPARg DBDmut IVT, anti-PPARg (DBD mutation: PPARg1 K132A/R137A, NR concentration 270 nM)
Method in brief: as §1

[5] = tested on: PPARg homodimer (NR concentration 180 nM)
Method in brief: as §1

[6] = tested on: PXR:RXRa (NR concentration 270 nM, RXRa partner concentration 90 nM)
Method in brief: as §1

[7] = tested on: PXR homodimer (NR concentration 270 nM)
Method in brief: as §1

[8] = tested on: RARa:RXR (NR concentration 270 nM, RXRa partner concentration 90 nM)
Method in brief: as §1

[9] = tested on: RARa homodimer (NR concentration 270 nM)
Method in brief: as §1

[10] = tested on: RARb:RXRa (NR concentration 270 nM, RXRa partner concentration 90 nM)
Method in brief: as §1

Sequence | PBM binding z-score [1] | PBM binding z-score [2] | PBM binding z-score [3] | PBM binding z-score [4] | PBM binding z-score [5] | PBM binding z-score [6] | PBM binding z-score [7] | PBM binding z-score [8] | PBM binding z-score [9] | PBM binding z-score [10]
ATCGAAAGGTCGACGACGTGAGTATACACCGTTT | 0.416 | 1.22 | 1.4 | 1.43 | 1.37 | 2.32 | -0.182 | 3.07 | 0.0928 | 3.72
TGTCAAACTTCAAAGGTAACGTAAGTATCCACAC | -0.251 | 1.47 | 0.991 | 1.2 | 0.478 | 0.345 | -0.16 | 0.522 | 0.335 | 0.94
ACTAGTTGGTCAGCTGAGGTCACATACAATTCGG | 1.59 | 2.44 | 0.89 | 0.482 | 2.09 | 5.26 | 1.85 | 4.17 | 0.305 | 3.4
CCTAGATGGTCAAGGTCACACACGCTATAGGTAC | 1.66 | 3.08 | 1.08 | 0.88 | 3.58 | 4.21 | 2.09 | 4.57 | 2.52 | 4.29
GGAACGAGGCCAAAGTTGATAGCATCTGTCGACG | 2.57 | 2.98 | -0.146 | -0.0906 | 0.104 | 0.113 | -0.124 | 0.441 | -0.395 | 1.33
TCTATTAGTTGAAGGCCAACCGACGAGTCCGTTT | 2.37 | 0.522 | 0.431 | 0.553 | 1.36 | 0.903 | 1.4 | 0.79 | 1.21 | 1.02
CCTCGGAGGACAACAGTAGGTCAGAGCTGCCAGA | 1.42 | 2.02 | -1.19 | -2.12 | 0.785 | 0.462 | -0.203 | 0.798 | -0.275 | 2.05
TCTGCTAGGTCAGCTGGTCAGCTAACGAGCTGCC | 2.65 | 2.82 | -0.25 | -0.593 | 0.0537 | 0.279 | -1.58 | 0.872 | -1.54 | 3.64
AGTCAAAGTTCAAGACGAGGTAACGTAAAGCACG | 0.127 | 2.85 | 1.37 | 1.3 | 3.22 | 4.49 | 2.5 | 4.02 | 1.38 | 4.84
TGAATGAGGTTAAAAATCAGGGAACGTGGCGTCG | 1.43 | 1.8 | 0.361 | 0.195 | -0.0328 | 0.848 | -0.0817 | 1.45 | -0.472 | 1.32
GCGACTGGGGCATCAGCAGTTTACCATAACTTAA | 3.71 | 2.93 | -0.206 | 0.0271 | 0.458 | 0.227 | 0.14 | 0.0655 | 0.0729 | 0.388
CTCGAAAGGTCGGTTGCGGTGAGTATACGGATAA | 0.303 | 0.901 | 0.157 | 0.202 | 0.797 | 1.4 | -0.173 | 1.62 | -0.203 | 2.92
TCGAGTTGGTTAGTCGGGGCATTCAGCCAACATA | 0.597 | 0.172 | -0.755 | -0.529 | -0.2 | 0.148 | 0.163 | 0.142 | -0.783 | 0.122
TTACCAAGGTGAGCTGAGGTGGTTGATCCAACTC | 0.594 | 1.48 | -0.51 | -0.991 | -0.428 | 0.478 | -0.709 | 1.53 | -0.848 | 0.757
CCTTACGGGGCAAGGTTATAGCACGGGTGGTACG | -0.0352 | 0.442 | -0.313 | -0.783 | 0.309 | 0.145 | -0.13 | 0.546 | 0.0698 | 1.78
TCGAGTAGGTTAGGGGCCTTCAGAATGGCGTCGA | 1.32 | 1.07 | -0.729 | -0.939 | -0.145 | -0.478 | -0.829 | -0.114 | -1.13 | 0.24
TCTTCTAGGTCAGTTGGTCAGCTAACGAGCTGCC | 6.39 | 6.42 | 3.22 | 3.33 | 2.21 | 1.3 | 0.447 | 1.58 | 1.05 | 3.79
CCTAGCAGGCCAGGGTCACTTAAGCATTTCGCTT | 0.351 | 1.01 | -1.25 | -0.972 | 0.813 | 2.15 | -0.248 | 2.71 | 0.0986 | 2.54
AGAATGAGGTTATTAAGATCAGGGCATTGCGGTC | 3.64 | 2.96 | 0.978 | -0.0431 | 1.27 | 1.83 | 1.83 | 1.79 | 0.408 | 1.75

Sequence | PBM binding z-score [1] | PBM binding z-score [2] | PBM binding z-score [3] | PBM binding z-score [4] | PBM binding z-score [5] | PBM binding z-score [6] | PBM binding z-score [7] | PBM binding z-score [8] | PBM binding z-score [9] | PBM binding z-score [10]
TTACCAAGGTGAAGGTCGTTGATCCCTCTGTAGA | 1.59 | 3.45 | 1.02 | -0.236 | 0.792 | 1.48 | 0.114 | 1.76 | -0.599 | 2.28
TCATTTAGGTAAATGCTAGGTGAAAGTCCGATCT | 3.13 | 2.44 | 1.71 | 1.17 | 0.343 | 0.445 | -0.0267 | 0.799 | 0.628 | 0.562
TGAATGACGTTATAAGATCAGGGAACGTTGCAAA | -1.22 | -0.257 | 1.11 | 0.502 | 0.0586 | -0.0188 | -0.13 | 0.166 | 0.18 | -0.286
TCTGCTAGGTCAGTTGGTCCGCTAACGAGCTGCC | 2.64 | 2.46 | 0.84 | 0.95 | -0.535 | -0.0468 | -0.863 | -0.00908 | -1.31 | 3.12
AGAATGATGTTAAGATCAGGGAAACAGAATACAT | -0.786 | -0.128 | -0.544 | 0.266 | -0.958 | -0.441 | -0.00916 | -0.274 | 0.423 | -0.436
TCTGCTAGGTCAACGAGGGTCAGCTAATCTGCTA | 4.34 | 4.28 | -0.294 | -0.307 | 2.15 | 4.96 | -0.4 | 4.03 | -0.252 | 4.65
TCTATTAGTTGAACGGCAACCGACGAGTCCGTTT | 2.15 | 0.0618 | 0.259 | 0.73 | 0.735 | 0.661 | 0.768 | 0.372 | 0.868 | 0.424
CCTAGTTGGTCAAGGTCACCCACGCTATAGGTAC | 1.97 | 3.64 | 0.717 | 1.37 | 4.86 | 4.16 | 2.4 | 4.82 | 3.27 | 4.16
CTCGAAAGGTCGTGCTCAGGTGAGTATACCAAAC | 0.806 | 1.92 | 0.159 | 0.522 | 2.26 | 3.47 | -0.155 | 4.39 | 0.399 | 3.9
GCTAGTTGGTCAGTAAAAGGTCACACACCGGTCG | 1.12 | 2.86 | -0.0862 | 0.91 | 4.27 | 4.95 | 1.3 | 5.91 | 3.23 | 4.19
TCTTGTAGATCAACAGGAGGTAAAGAAAGATCGA | 1.4 | 0.479 | 0.613 | 0.824 | -0.233 | 0.0383 | -0.784 | -0.044 | -0.132 | -0.124
CCTTAAGGGTCAAGGTTATAGCACGGGTGGTACG | 2.34 | 3.94 | 0.0433 | 0.353 | 2.23 | 4.37 | 0.453 | 5.62 | 1.31 | 5.4
CCTACTGGGCCAAAGGTCATTGGTTCCAATGCTC | 5.02 | 6.55 | 0.0482 | -0.387 | 2.89 | 5.41 | 2.21 | 6.04 | 0.819 | 4.51
CCTCGGAGGACAACAGGAGGTAAGAGCTGCCAGA | -0.141 | -0.621 | -1.15 | -1.44 | 0.0253 | -0.402 | -0.651 | -0.0361 | 0.0272 | 0.846
TCTAGTAGATCAACAGGAGGTTAAGAAAGATCGA | 1.67 | 0.911 | 0.0951 | -0.146 | 0.637 | 0.739 | 0.18 | 1.05 | 0.751 | 0.445
ATACCAAGGTGATCTTGAGGTCGTTGATACTAAC | 0.853 | 1.45 | 0.8 | 0.628 | 1.02 | 3.3 | 2.03 | 2.54 | 0.867 | 1.71
CGAACTAGGTCCGAACAGGACAGTGAAGGATGAT | 1.53 | 0.592 | -1.02 | -0.172 | -1.32 | -0.715 | -0.581 | -0.746 | -0.281 | -0.345
CCTTACCGGTCACTCCAGGTTATAGCATCGGAGT | 1.13 | 1.44 | -0.00194 | -0.042 | 1.6 | 1.94 | 1.24 | 1.37 | 1.2 | 2.9
ATCGAAAGGTCGAACGTGAGTATACCCACCCGAA | 0.292 | 1.49 | 1.19 | 0.459 | 1.65 | 2.61 | 0.229 | 2.83 | 0.171 | 3.75

Source: the supplement of paper PMC6555819
